Compound activity deposited in PubChem by Broad Institute.
Rtt109 Vps75: inhibitors of C. albicans Rtt109/Vps75 HAT, primary screen, biochemical, ThioGlo CoA-SH fluorescence, plate reader; inhibition, % at 34.9 µM; purified Rtt109/Vps75, 4 h; 330,000 compounds, 0.16% hits; Histone acetyltransferase RTT109 (Candida albicans (strain SC5314 / ATCC MYA-2876)), …;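 active = inhibition of at least 50% in every replicate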
Target sequence (Q5AAJ8 whole entry, looked up): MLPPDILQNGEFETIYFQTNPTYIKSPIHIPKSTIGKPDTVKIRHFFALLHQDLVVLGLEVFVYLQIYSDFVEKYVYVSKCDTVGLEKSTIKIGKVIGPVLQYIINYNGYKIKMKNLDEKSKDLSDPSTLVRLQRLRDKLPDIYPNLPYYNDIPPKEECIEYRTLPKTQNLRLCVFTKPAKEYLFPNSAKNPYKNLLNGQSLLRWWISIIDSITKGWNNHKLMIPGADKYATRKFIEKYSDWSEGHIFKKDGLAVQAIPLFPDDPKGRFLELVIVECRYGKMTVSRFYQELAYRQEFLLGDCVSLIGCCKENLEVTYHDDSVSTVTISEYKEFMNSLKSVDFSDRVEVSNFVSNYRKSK
DENV2 CPE rescue: inhibitors of DENV2 cytopathic effect, primary screen, cell-based, plate reader, single concentration; DENV2-infected cells, cytopathic effect rescue; 350,000 compounds, 1.7% hits; AID 651640, 2012; CPE inhibition, % at 9.99 µM; in the data active = CPE inhibition above about 20%, passing the limit was not always enough; tested in BHK-21 cells;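 also: 0% = median of neutral control wells and 100% = median of positive control wells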
Glyco luc inh: increase of ERlucT glycosylation luciferase signal, primary screen, N-linked glycosylation inhibitor project, D54 ERlucT cells, luminescence, set 2; D54 ERlucT glycosylation luciferase reporter, 24 h; percent of 100 nM tunicamycin response; reporter increase, % at 12.5 µM; 360,000 compounds, 0.23% hits;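 active = mean luciferase reporter signal, scaled so untreated is 0 and the glycosylation-blocking control 100, at or above a set limit in every replicate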;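 also: luciferase carries N-glycosylation sites so blocking glycosylation raises the light; 0% = median of neutral control wells and 100% = median of 100 nM tunicamycin wells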
PglD DTNB: C. jejuni PglD acetyltransferase inhibitors, primary screen, biochemical, DTNB colorimetric, single point | UDP-N-acetylbacillosamine N-acetyltransferase PglD (Campylobacter jejuni) | purified PglD enzyme, DTNB colorimetric CoA detection | inhibition, % at 12.5 µM | 360,000 compounds, 0.098% hits; in the data active = inhibition above about 16%, passing the limit was not always enough
* = called active by the depositor; u = inconclusive; x = no result shown; ! = not confirmed by another sample. Many of the other results were omitted from the sample, so hits are more common in it than they were.

SMILES	Rtt109 Vps75	DENV2 CPE rescue	Glyco luc inh	PglD DTNB
Cc1ccccc1S(=O)(=O)NCC[C@@H]1CC[C@@H](NC(=O)Nc2cccc(F)c2)[C@@H](CO)O1	x	-2	x	-1
CCOC(=O)N1CCN(C(C(=O)NC2CCCC2)C(C)C)CC1 (stereo not drawn)	x	30*	x	x
C[C@H](CO)N1C[C@H](C)[C@H](CN(C)S(=O)(=O)c2ccc(C(F)(F)F)cc2)OCc2ccccc2-c2ccccc2C1=O	x	33*	x	0
C[C@H]1CN([C@@H](C)CO)C(=O)c2cc(NC(=O)Cc3cn(C)c4ccccc34)ccc2O[C@H]1CN(C)C(=O)Nc1ccc2c(c1)OCO2	x	28*	x	-2
O=C(C1CC1)N1CC2(C1)[C@H](c1ccccc1)[C@H](CO)N2Cc1ccccc1F	x	3	x	x
C[C@H](CO)N1C[C@H](C)[C@@H](CN(C)C(=O)CN(C)C)Oc2cc(C#Cc3ccccc3)ccc2S1(=O)=O	x	12	x	-3
CC=Cc1ccc2n(c1=O)C[C@@H]1[C@@H](CO)[C@H](C(=O)NCC(F)(F)F)[C@H]2N1C(C)=O (mixture of isomers)	x	76*	x	1
NC(=O)c1cccc(-c2csc(C(O)c3cccc(Cl)c3)n2)c1 (stereo not drawn)	x	4	1	-3
CC(CNC(=O)[C@H]1O[C@@H](n2cnc3c(=O)[nH]c(N)nc32)[C@H](O)[C@@H]1O)c1ccccc1 (stereo partly drawn)	x	68*	x	x
CCCNC(=O)c1cc(-c2ccco2)on1	-5	x	81*	1
CO[C@@H]1CN(C)C(=O)c2cc(NC(=O)Nc3c(C)noc3C)ccc2OC[C@@H](C)N(C(=O)Nc2cccc(Cl)c2)C[C@H]1C	x	-1	x	-2
O=S(=O)(N[C@H]1CC[C@@H](CCn2cc(C3CC3)nn2)O[C@@H]1CO)c1ccc(F)cc1	x	13	x	0
O=C(CN1CCN(C(=O)C2CCC2)CC1)Nc1ccc(F)cc1	11	32*	1	-6
COc1cc(-c2coc3c(C(=O)NCc4ccc(OC)c(OC)c4)cccc23)ccc1O	x	-3	91*	5
O=C(C[C@@H]1CC[C@@H]2[C@H](COC[C@@H](O)CN2C(=O)c2ccccc2F)O1)NCc1ccc(Cl)c(Cl)c1	x	3	x	0
C[C@H](CO)N1C[C@H](C)[C@@H](CN(C)CC2CCCCC2)Oc2c(NS(=O)(=O)c3cn(C)cn3)cccc2C1=O	5	-3	0	-1
CCCCCOC(=O)CCN1C(=O)/C(=C2\SC(=S)N(CCC(=O)OCCCCC)C2=O)SC1=S	4	0	5	-5
COc1ccc(N/C=C/C(=O)c2cc(OC)c(OC)c(OC)c2)cc1	1	1	38*	-9
NC(=O)CC(NC(=O)c1ccc(Br)cc1)c1ccc(N2CCCCCC2)c([N+](=O)[O-])c1 (stereo not drawn)	13	-8	33*	0
O=C(Nc1ccc(Cl)c(S(=O)(=O)N2CCCCC2)c1)C1=COCCO1	52*	-11	0	-3
O=C(O)C1CCc2sc3[nH]c(=S)n(-c4ccccc4)c(=O)c3c21 (stereo not drawn)	105*	4	1	10
CN(C)C(=O)C[C@@H]1CC[C@H]2[C@H](COc3ccc(NC(=O)C4CCOCC4)cc3C(=O)N2C)O1	x	u	x	0
COCC(=O)Nc1ccc2c(c1)[C@H]1C[C@H](CC(=O)NCc3ccc(-c4ccccc4)cc3)O[C@H](CO)[C@H]1O2	x	0	x	2
COc1ccc2c3c([nH]c2c1)[C@H](CO)N(C(=O)Nc1ccc(F)cc1)CC31CN(Cc2cc(-c3ccccc3)on2)C1	x	50*	x	x
CC#CCN(CC#CC)S(=O)(=O)c1ccc(-n2cnnn2)c(OC)c1	54*	x	4	-2
SMILES	Rtt109 Vps75	DENV2 CPE rescue	Glyco luc inh	PglD DTNB
CN(Cc1ccccc1)N=Nc1nc[nH]c1C(N)=O	x	77*	-1	-1
COc1ccc(S(=O)(=O)Nc2ccc3c(c2)C(=O)N([C@H](C)CO)C[C@@H](C)[C@@H](CN(C)S(C)(=O)=O)OCCCC[C@@H](C)O3)cc1	x	49*	x	2
C[C@H]1CN([C@@H](C)CO)C(=O)c2cc(NC(=O)Cn3cnnn3)ccc2O[C@@H]1CN(C)C(=O)NC1CCCCC1	x	u	x	3
Cc1noc(C)c1NC(=O)Nc1ccc2c(c1)C(=O)N([C@H](C)CO)C[C@@H](C)[C@@H](CN(C)S(=O)(=O)c1cn(C)cn1)O2	x	-5	x	0
CC(C)NC(=O)Nc1ccc2c(c1)C(=O)N([C@H](C)CO)C[C@H](C)[C@@H](CN(C)C(=O)c1ccccc1)OCCCC[C@H](C)O2	x	48*	x	-3
C[C@@H]1CN([C@H](C)CO)C(=O)c2cc(C#Cc3ccc(F)cc3)cnc2O[C@H]1CN(C)C	x	-7	x	-1
COc1cccc(C(=O)Nc2cc3c(cc2C(C)=O)OCCO3)c1	7	76*	2	1
CC(C)NC(=O)N(C)C[C@@H]1Oc2ccc(NS(=O)(=O)c3cccs3)cc2CC(=O)N([C@@H](C)CO)C[C@@H]1C	x	22*	x	-1
O=C([C@H]1O[C@@H](n2ccc(=O)[nH]c2=O)[C@H](O)[C@@H]1O)N1CCN(c2ccc(Cl)cn2)CC1	x	45*	4	-1
C[C@H](CO)N1C[C@H](C)[C@H](CN(C)C(=O)Nc2cccc3ccccc23)Oc2ccc(NC(=O)Nc3ccc4c(c3)OCO4)cc2CC1=O	x	u	x	-1
CO[C@@H]1CN(C)C(=O)c2ccc(NC(=O)Nc3ccccc3F)cc2OC[C@H](C)N(CC2CC2)C[C@@H]1C	x	5	x	3
COc1ccc(-n2nnnc2C2(C)CCC(=O)N2Cc2ccccc2)cc1 (stereo not drawn)	x	63*	x	x
Cc1nc(CCNC(=O)CC2C(=O)NCCN2CC(C)(C)C)nc2c1CCC2 (stereo not drawn)	2	13	0	-6
CCCCC[C@@H]1C=C(C(=O)O)[C@H](c2ccc3c(c2)OCO3)N1S(=O)(=O)c1ccc(C)cc1	6	31*	1	-1
Cc1noc(C)c1CSc1nc2[nH]ncc2c(=O)n1-c1ccccc1	5	x	42*	2
C#CCN(C[C@@H]1[C@@H](OC(=O)Nc2cccs2)[C@@H](OC(=O)Nc2cccs2)C[C@H](C(=O)OC)[C@@H]1C(=O)OC)S(=O)(=O)c1ccc(C)cc1	x	19	x	x
